High-throughput results deposited in PubChem by National Center for Advancing Translational Sciences (NCATS).
ALOX12 inh: Primary qHTS assay for inhibitors of human arachidonate 12S-lipoxygenase (ALOX12): Round 2. 580,000 tested, 1.1% active. AID 1671190, 2021. purified 12hLO, xylenol orange hydroperoxide absorbance. Potency, µM (series often up to 108 µM), inactives show at the highest dose activity change, negative = inhibition, actives largely listed as inhibitors; active = well fitted inhibition curve with a large enough effect; inconclusive = small, poorly fitted or top-dose-only effect, or another doubt; inactive = no such curve, though single readings can be large or run the other way; also: potency is read from the fitted curve at half-maximal effect; % is scaled to controls: 0 for no effect and ±100 for the full control effect
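Hydroperoxide product was detected by ferrous iron/xylenol orange as the 573 to 405 nm absorbance ratio. Arachidonic acid at 40 uM (final) was turned over for 30 min at room temperature by 150 nM human 12hLO, pH 7.0 Hepes buffer, after 15 min compound preincubation.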
KCNH2 WT inh: qHTS for Inhibitors of KCHN2 3.1: Wildtype qHTS; Voltage-gated inwardly rectifying potassium channel KCNH2 (Homo sapiens), Q12809; U2OS, BacMam KCNH2, thallium flux FluxOr; hits give low values; activity change, % at 1.84 µM; 340,000 tested, 0.37% active; AID 720551, 2013;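 active = maximum activity change below -70%; inconclusive = maximum activity change between -70% and -50%; inactive = maximum activity change above -50%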; also: % is scaled to controls: 0 for no effect and ±100 for the full control effect
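U2OS cells were transduced with wild-type KCNH2 virus (2.03 x 10^8 / mL) for 4 h at room temperature, then cultured overnight at 37 C. Thallium flux was read with FluxOr dye. Rate constants were normalized to DMSO controls.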
KCNH2 3.1 block: qHTS for Inhibitors of KCHN2 3.1: Mutant qHTS. activity change, % (tested at about 1.8 µM). AID 720553, 2013. U2OS KCNH2 3.1, thallium flux FluxOr; hits give low values. 340,000 tested, 0.95% active;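 active = maximum activity change below -70%; inconclusive = maximum activity change from -70% to -50%; inactive = maximum activity change above -50%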;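 also: thallium influx rate constant from kinetic fluorescence after stimulation buffer; % is scaled to controls: 0 for no effect and ±100 for the full control effect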
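Channel expression came from 3.1 mutant virus (1.77 x 10^8 /mL) applied to suspended U2OS cells for 4 h. Flux was tracked with FluxOr dye plus Red40 quencher, and kinetic rate constants normalized to controls.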
BCR signal inh: qHTS Assay to Find Inhibitors of Chronic Active B-Cell Receptor Signaling; Potency, µM (highest dose often 46.1 µM), inactives show at the highest dose activity change, negative = inhibition, hits mostly inhibitors; AID 493014, 2011; 340,000 tested, 0.05% active; ABC-DLBCL IkBa-CBG/CBR reporter, luminescence ratio, 4 h; active = well fitted inhibition curve with a large enough effect in the signal ratio, with a control signal flat, not every such curve was filed as active; inconclusive = small, poorly fitted or top-dose-only effect, or effect the other way, or a change in a side signal; the % refers to the signal ratio;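 also: potency is read from the fitted curve at half-maximal effect; plate controls were basal doxycycline-induced cells for no effect and cells given 10 µM MG132 for full effect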
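Compounds up to 46 uM were incubated four hours with TMD8 cells whose green CBG68 luciferase is fused to IkappaBalpha; red CBR luminescence normalised the signal, and concentration-effect curves were fitted to fusion, red and ratio data.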
LDHA inh: qHTS assay for inhibitors of human lactate dehydrogenase | L-lactate dehydrogenase A chain (Homo sapiens), P00338 | purified LDHA, NADH/diaphorase-resazurin fluorescence; hits give low values | activity change, % (values are at about 110 or 230 µM) | 480,000 tested, 0.15% active | AID 1347041, 2019; in the data active = activity change below about -30%; inconclusive = mostly about -25% to -30%;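 also: plate controls were DMSO wells for no effect and wells without enzyme for full effect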
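Enzyme activity of human lactate dehydrogenase 5 (2 nM; 0.06 mM NADH, 0.2 mM pyruvate, 5 min, RT) is measured via a resazurin/diaphorase fluorescence readout of residual NADH.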
ClpP mod: qHTS Assay for Activators of ClpP. ATP-dependent Clp protease proteolytic subunit (Bacillus subtilis (strain 168)), P80244. purified B. subtilis ClpP, FRET peptide cleavage, 20 min. Potency, µM (top dose mostly 57.5 µM), without a hit: at the top dose activity change, negative = active. 340,000 tested, 1.9% active. AID 651965, 2013; active = well fitted falling curve with a large enough effect; inconclusive = small, poorly fitted or top-dose-only effect; inactive = no such curve, though single readings can be large or run the other way; also: potency is read from the fitted curve at half-maximal effect; the source files actives as falling curves though it sought activators and does not explain the sign; nearly all actives have a fitted effect of over 65% in size
Target sequence (P80244 whole entry, looked up): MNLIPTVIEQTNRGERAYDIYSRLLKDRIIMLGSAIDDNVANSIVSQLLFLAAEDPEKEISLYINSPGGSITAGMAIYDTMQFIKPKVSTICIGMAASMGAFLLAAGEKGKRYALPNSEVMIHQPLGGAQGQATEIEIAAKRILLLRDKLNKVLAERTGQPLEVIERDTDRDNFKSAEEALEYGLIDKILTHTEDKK
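Buffer: 100 mM Tris/HCl pH8, 100 mM KCl, 0.05% low protease BSA, 2.5% glycerol, 0.01% Tween-20. ClpP 10 microg/mL final; 20 min RT; delta FRET normalized to ADEP and DMSO controls.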
The depositor's hits bear a star; ? = inconclusive; / = not tested or not shown; ! = a repeat was not active; [ ] = dose if it differs, or a comment. An excerpt weighted towards active compounds, which were near 3% of everything screened.

SMILES	ALOX12 inh	KCNH2 WT inh	KCNH2 3.1 block	BCR signal inh	LDHA inh	ClpP mod
Cc1cc(CN(C)c2cc(C3CC(O)C3)ncn2)n[nH]1 (stereo not drawn)	32%	/	/	/	/	/
COCC1CN(C(C)=O)CC12CCN(C(=O)C1CNC1)CC2 (stereo not drawn)	25µM*	/	/	/	/	/
COc1ccccc1-c1nc(C#N)c(N2CCN(Cc3ccccc3)CC2)o1	407%	10	17	?	-2	28µM*
C=CCn1c(-c2ccc(C)cc2)nc2ccccc21	12%	-14	1	-15%	-4	7.1µM*
COC(=O)CNC(=O)COC(=O)c1cc(Cl)cc(Cl)c1N	0%	0	12	-15%	0	2.8µM*
CSc1ccc(/C=N/NC(=O)CN2CCN(Cc3ccccc3)CC2)cc1	9%	-1	-73*	-12%	-10	/
N#Cc1ccc(CSc2nnc(-c3c[nH]c4ccccc34)o2)cc1	0%	/	/	/	-8	/
CSc1nc(SCC(=O)NCc2ccco2)c2c3c(sc2n1)COC(C)(C)C3	?	5	11	?	-2	-18%
Cn1c(-c2cccc(Br)c2)cnc1NCc1cccc(F)c1	11µM*	/	/	/	-16	1%
COc1ccc(-c2cc(C(=O)N3CCC3)c3ccccc3n2)cc1	4%	/	/	/	4	/
OC(COc1ccc(F)cc1Cl)CN1CCC(Cc2ccccc2)CC1 (stereo not drawn)	?	?	-93*	-9%	0	2%
Nc1nc(=S)c2ncn([C@@H]3O[C@H](CO)[C@@H](O)[C@H]3O)c2[nH]1	?	-13	7	?	-5	3%
COc1ccccc1C(=O)NC(=S)/C=C1/N(C)c2ccccc2C1(C)C	28µM*	1	-1	-4%	-4	-2%
Cc1cccc(NC(=O)CCc2ncc(-c3ccc(F)cc3F)o2)c1	29%	/	/	/	-7	/
CCCCCCn1nc(C(=O)OCc2ccccc2)c2ccccc2c1=O	45%	/	/	/	-12	/
CC1CCN(C(=O)COC(=O)CCCN2C(=O)c3cccc4cccc(c34)C2=O)CC1	270%	-3	-16	?	3	32µM*
C/C(CCc1ccc2c(c1)OCO2)=N\NC(=S)NC(C)C	?	-3	5	?	5	2%
COc1cccc(N2CC(C(=O)Nc3nnc(SCc4cccnc4)s3)CC2=O)c1 (stereo not drawn)	2%	11	-1	1%	-10	13µM*
O=C(/C=C/c1ccccc1)CC(=O)c1ccccc1	2%	2	-86*	/	-1	-3%
COc1ccc(OC)c(Nc2cc3ccccc3c(=O)[nH]2)c1	-12%	2	41	/	15	-13%
O=C(Nc1cccc(C(F)(F)F)c1)c1cccnc1NCCc1ccccc1	?	-3	-15	8%	-1	28µM*
COc1ccc(N2CCN(C(=O)c3cn(C)c(=O)c4c3c3ccccc3n4C)CC2)cc1	?	1	12	-10%	-1	-23%
COc1ccc(NC2(c3nnnn3-c3ccc(C(C)C)cc3)CCCC2)cc1	-11%	/	/	/	15	/
CC(COc1ccccc1)N1CCC(CO)(Cc2ccccc2)CC1 (stereo not drawn)	-19%	13	-72*	4%	-4	-1%
O=C(Nc1ccc(-c2nnc(-c3ccco3)o2)cc1)C(c1ccccc1)c1ccccc1	32%	-27	-50	24%	-12	28µM*
